Test results as given in PubChem BioAssay (NCI).
This is part of a sample that, as a whole, favours compounds with a hit. Of some 83,000 tested, about 20% had one in any assay.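 96-well plates, one dose, 48 hours. Percent growth reported; active if below 10.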 The source made the active and inactive calls.

system: A498 renal; experiment: NCI-60 one-dose screen, 48 h (100 = growth as untreated, 0 = no growth, -100 = all killed); details: 10 µM

| SMILES | growth |
| --- | --- |
| Cc1ccc(C(=O)N/C(=C2/OCCN2C)[P+](c2ccccc2)(c2ccccc2)c2ccccc2)cc1 | 122% (inactive) |
| CN(C)c1ccc(/C=C/c2nc3ccccc3c(=O)n2CC(=O)Nc2ccc(Cl)cc2)cc1 | 76.1% (inactive) |
| Cc1ccc(CNC(=O)Cc2ccc3c(c2)CN(C2CCC(=O)NC2=O)C3=O)cc1 (configuration not stated) | -9.84% (active) |
| Cc1ccn2c(C(=O)c3ccccc3)cc(-c3cc(-c4ccc(N(C)C)cc4)c(C#N)c(N)n3)c2c1 | 111% (inactive) |
| CCOP(=O)(OCC)O[C@H]1CCC(=O)[C@@H]2[C@H]1[C@H]1C[C@@H]3[C@@]4(C)CCCC(C)(C(=O)OC)[C@@H]4CC[C@@]23C=C1C(C)C (some centres not stated) | 91.1% (inactive) |
| C#CCNC(=O)CCC(=O)OC[C@]12CC[C@@H](C(=C)C)[C@@H]1C1CC[C@@H]3[C@@]4(C)CCCNC(C)(C)[C@@H]4CC[C@@]3(C)[C@]1(C)CC2 (some centres not stated) | 68.5% (inactive) |
| C/C(=N\N=C\c1ccc(N(C)C)cc1)c1ccc2c(c1)Nc1ccccc1S2 | 86.4% (inactive) |
| O=C(Nc1ccc(Cl)c([N+](=O)[O-])c1)Nc1ccc(Cl)c([N+](=O)[O-])c1 | 20.1% (inactive) |
| COc1ccc(CN2[C@H](C(=O)NCc3ccc(C(=O)NO)cc3)Cc3c([nH]c4ccccc34)[C@H]2C2CC2)cc1 | 65% (inactive) |
| O=C(NO)c1ccc(CNC(=O)[C@H]2Cc3c([nH]c4ccccc34)[C@H](c3ccc(Cl)cc3)N2)cc1 | -6.62% (active) |
| O=C(Cn1nc(-c2ccccc2)ccc1=O)NN1C(=O)c2ccccc2C1=O | 103% (inactive) |
| OCc1[nH]nc2cc(Nc3ncc4ccc(Br)c(OC5CCC(O)CC5)c4n3)ccc12 (configuration not stated) | -26.7% (active) |
| COc1cc2c3c(n(CCCNCCO)c(=O)c2cc1OC)-c1nc2c(cc1C3=O)OCO2 | 69.3% (inactive) |
| COc1ccc(CN2[C@H](C(=O)NCCCCCCC(=O)NO)Cc3c([nH]c4ccccc34)[C@H]2C2CC2)cc1 | -38.3% (active) |
| COc1ccc(C2N(c3ccc(Br)cc3)N=C(C(C)=O)N2[C@H]2[C@H](OC(C)=O)O[C@H](COC(C)=O)[C@@H](OC(C)=O)[C@@H]2OC(C)=O)cc1 (some centres not stated) | 61.3% (inactive) |
| CN1C(=O)N(C)C2SC(N/N=C/c3cccs3)=NC21 (configuration not stated) | 65.6% (inactive) |
| Cc1cc(C)nc(/N=C(\N)Nc2ccc(S(=O)(=O)Nc3nc(C)cc(C)n3)cc2)n1 | 112% (inactive) |
| O=C(Cc1ccc2c(c1)CN(C1CCC(=O)NC1=O)C2=O)NCCc1ccccc1 (configuration not stated) | 1.53% (active) |
| CCNCCCn1c2c(c3cc(OC)c(OC)cc3c1=O)C(=O)c1cc3c(nc1-2)OCO3 | 87.1% (inactive) |

| SMILES | growth |
| --- | --- |
| O=C(CNc1nc(-c2ccccc2)cs1)Nc1ccc(Cl)cc1[N+](=O)[O-] | 14.8% (inactive) |
| Cc1ccc2nc(-c3ccc(-c4nnc(SCC(=O)Nc5ccc(Cl)cc5)o4)cc3)[nH]c2c1 | 73.9% (inactive) |
| Cc1ccc(C(=O)NNC(=O)CSc2nc3ccccc3c(=O)[nH]2)cc1 | 94.6% (inactive) |
| CN(C)CCNC(=O)OCCCCOc1cc(O)c2c(=O)cc(-c3ccccc3)oc2c1 | -76.4% (active) |
| CCCCSc1nc(Nc2ccc(/C(C)=N/NC(N)=S)cc2)c(C#N)c(-c2ccccc2)n1 | 42.1% (inactive) |
| O=c1[nH]c2ccccc2cc1CSc1ccc(Nc2nccc(-c3ccc4c(c3)OCO4)n2)cc1 | 121% (inactive) |
| COc1cc2oc(-c3cccc(C(=O)Nc4ccc(Cl)cc4)c3)cc(=O)c2c(OCCNC(=O)CNC(=O)OC(C)(C)C)c1OC | 118% (inactive) |
| Cc1ccc2nc(-c3ccc(-c4nnc(SCC(=O)Nc5ccc(Br)cc5)o4)cc3)[nH]c2c1 | 83.4% (inactive) |
| COc1ccc(CN2[C@@H](C(=O)NCc3ccc(C(=O)NO)cc3)Cc3c([nH]c4ccccc34)[C@@H]2C)cc1 | -5.13% (active) |
| O=C(CNc1nc(-c2ccccc2)cs1)Nc1cccc(Cl)c1 | 66.5% (inactive) |
| NS(=O)(=O)c1ccc(NC(=O)CSc2ccc(-c3ccc(Cl)cc3)nn2)c(Br)c1 | 0.192% (active) |
| Clc1ccc2c(N/N=C/c3c[nH]c4ccc(Br)cc34)ccnc2c1 | -77% (active) |
| Cc1ccc(-c2ccc(SCC(=O)Nc3ccc(S(N)(=O)=O)cc3Br)nn2)cc1 | 87.2% (inactive) |
| CC(=O)Nc1ccc(-c2cn(-c3cccc(C(=O)Nc4cccc(OC(F)(F)F)c4)c3)nn2)cn1 | 178% (inactive) |
| CCOC(=O)N/C(=C1/OCCN1C)[P+](c1ccccc1)(c1ccccc1)c1ccccc1 | 115% (inactive) |
| O=C(NO)c1ccc(CNc2nc(-c3ccccc3)c3ccccc3n2)cc1 | -42.4% (active) |
| Cc1cc(C)nc(NS(=O)(=O)c2ccc(N/C(N)=N/c3nccc(-c4cccs4)n3)cc2)n1 | 117% (inactive) |
| COc1cnc2c(c1)C(=O)c1c-2n(CCCNCCO)c(=O)c2cc(OC)c(OC)cc12 | 101% (inactive) |
